The text below walks through data of PubChem BioAssay (EPA / NIEHS).

For orientation: AC50 means the midpoint of the concentration-response curve, whichever way the signal moves.

The nature of assay [1]: TOX21_p53_BLA_p2_viability: Viability Assessment in the Tox21 HCT-116 p53 Agonism Beta-lactamase Assay, Phase 2 (AID 2283591).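 Further: compound exposure lasted 16 h at 37 °C; actives lower the ATP signal meaning cytotoxicity.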 An outline of the steps:
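HCT-116 p53-bla cells (4000/well) rested 5 h at 37C, then received compounds in DMSO (217-fold dilution) for 16 h at 37C, 5% CO2. After the CCF4 read, CellTiter-Glo was added; ATP luminescence was read after 30 min at room temperature.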

Assay [2] has as its target Cellular tumor antigen p53 (Homo sapiens) (UniProt P04637). Briefly: TOX21_p53_BLA_p2_ratio: Tox21 HCT-116 p53 Agonism Beta-lactamase Assay, Ratio, Phase 2 (AID 2283592). A digest of the protocol: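 Plated HCT116 p53-bla cells (4000/well) received compound after 5 h, then 16 h at 37C/5% CO2. CCF4-AM added, 2 h RT. Ratio of 460 to 530 nm emission taken as the p53 reporter signal.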

Assay [3] in a line: TOX21_p53_BLA_p3_viability: Viability Assessment in the Tox21 HCT-116 p53 Agonism Beta-lactamase Assay, Phase 3 (AID 2283593).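 Further: cells exposed to compound for 16 h before reading.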 A digest of the protocol:
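HCT-116 cells (4000/well) rested 5 h at 37C, then got DMSO compounds by pin tool (217-fold dilution) for 16 h at 37C, 5% CO2. After the bla read, CellTiter-Glo was added and luminescence read at 30 min, room temperature.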

Assay [4] addresses Cellular tumor antigen p53 (Homo sapiens) (UniProt P04637). Briefly: TOX21_p53_BLA_p3_ratio: Tox21 HCT-116 p53 Agonism Beta-lactamase Assay, Ratio, Phase 3 (AID 2283596). A digest of the protocol:
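Cells were seeded at 4000/well, rested 5 h at 37C, then dosed with DMSO compound solutions (217-fold dilution) for 16 h. CCF4-AM substrate was loaded for 2 h at room temperature, and the 460/530 nm emission ratio was fitted for gain of signal versus DMSO.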

Assay [5] in a line: TOX21_p53_BLA_p4_viability: Viability Assessment in the Tox21 HCT-116 p53 Agonism Beta-lactamase Assay, Phase 4 (AID 2283597).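 Further: hits lower the luminescence signal meaning cytotoxicity.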 A digest of the protocol: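 Readout: ATP luminescence (CellTiter-Glo), measured 30 min after reagent addition at RT. The reagent followed a 2 h CCF4-AM incubation, and the cells had been exposed to compound for 16 h at 37C.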
Assay [6] has as its target Cellular tumor antigen p53 (Homo sapiens) (UniProt P04637). Briefly: TOX21_p53_BLA_p5_ratio: Tox21 HCT-116 p53 Agonism Beta-lactamase Assay, Ratio, Phase 5 (AID 2283599). A digest of the protocol: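 HCT-116 cells carrying a p53-inducible beta-lactamase reporter were seeded at 4000 cells/well and dosed after 5 h with compound in DMSO (217-fold dilution). After 16 h at 37C, CCF4-AM substrate was added for 2 h, and the 460/530 nm emission ratio was scored as gain-of-signal versus DMSO.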

Assay [7] in a line: TOX21_p53_BLA_p5_viability: Viability Assessment in the Tox21 HCT-116 p53 Agonism Beta-lactamase Assay, Phase 5 (AID 2283600). A digest of the protocol:
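Workflow: seed 4000 cells per well, wait 5 h, add compounds (DMSO, 217-fold dilution), incubate 16 h, load CCF4-AM 2 h, add CellTiter-Glo, read luminescence after 30 min.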

In assay [8] the target is Cellular tumor antigen p53 (Homo sapiens) (UniProt P04637). Briefly: TOX21_p53_BLA_p4_ratio: Tox21 HCT-116 p53 Agonism Beta-lactamase Assay, Ratio, Phase 4 (AID 2283601). An outline of the steps:
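HCT116 cells carrying an inducible beta-lactamase reporter were plated at 4000 cells/well, rested 5 h, then exposed to compounds in DMSO (217-fold dilution) for 16 h at 37C. CCF4-AM substrate was loaded 2 h at room temperature; 460/530 nm emission ratio scored gain-of-signal versus DMSO.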

Several values for one entry are separate records, joined by “and”; a condition that tells them apart may be missing. Equal values may be shown once. Inconclusive results are not listed. Activity calls are given as the source filed them. How the source made its calls: active means hit-call score of the fitted dose curve at least 0.9, where 1 is the maximum; inconclusive means response in the unintended direction; inactive means score below 0.9.

Chain of Cellular tumor antigen p53 (Homo sapiens) (P04637 whole entry, looked up): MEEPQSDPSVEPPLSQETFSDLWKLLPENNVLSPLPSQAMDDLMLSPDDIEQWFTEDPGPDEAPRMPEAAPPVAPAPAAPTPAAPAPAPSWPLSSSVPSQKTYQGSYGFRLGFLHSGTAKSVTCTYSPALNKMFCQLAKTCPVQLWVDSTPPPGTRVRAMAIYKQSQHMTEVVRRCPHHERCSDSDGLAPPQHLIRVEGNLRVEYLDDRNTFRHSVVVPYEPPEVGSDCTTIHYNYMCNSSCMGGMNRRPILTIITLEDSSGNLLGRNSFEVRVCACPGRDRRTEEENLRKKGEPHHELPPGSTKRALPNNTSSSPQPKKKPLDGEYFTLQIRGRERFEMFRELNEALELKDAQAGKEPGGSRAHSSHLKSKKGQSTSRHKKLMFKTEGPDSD

Regarding `O=C1CCc2ccc(OCCCCN3CCN(c4cccc(Cl)c4Cl)CC3)cc2N1`, the outcome in assay [1], in assay [2], in assay [4], in assay [5], in assay [6] and in assay [8] was inactive. For the same compound, the AC50 in assay [3] and in assay [7] was 23 µM (active) throughout.
Regarding `COC(=O)C1=C(C)NC(C)=C(C(=O)OCCCN2CCC(c3ccccc3)(c3ccccc3)CC2)C1c1cccc([N+](=O)[O-])c1` (centres undefined), the AC50 was 32.9 µM (active) in assay [1]; 42 µM (active) in assay [2]; 36 µM (active) in assay [3]; 36.8 µM (active) in assay [4]; 28.8 µM (active) in assay [5]; 43.6 µM (active) in assay [6]. Further, the results for the AC50 in assay [7] and in assay [8] were 37.4 µM (active) and 42.8 µM (active), respectively.
As for `OC[C@]1(O)OC[C@@H](O)[C@H](O)[C@@H]1O`, the compound was called inactive in assay [1], in assay [2], in assay [3], in assay [4], in assay [5] and in assay [6]. The call in assay [7] and in assay [8] was inactive.
`C[N+]1([O-])CCOCC1`: the outcome in assay [1], in assay [2], in assay [3], in assay [4], in assay [5] and in assay [6] was inactive. The outcome in assay [7] and in assay [8] was inactive.
As for `CO[C@H]1C[C@H](O[C@H]2[C@H](C)O[C@@H](O[C@@H]3/C(C)=C/C[C@@H]4C[C@@H](C[C@]5(C=C[C@H](C)[C@@H](C6CCCCC6)O5)O4)OC(=O)[C@@H]4C=C(C)[C@@H](O)[C@H]5OC/C(=C\C=C\[C@@H]3C)[C@]54O)C[C@@H]2OC)O[C@@H](C)[C@@H]1O`, the AC50 is 5.93 µM (active) in assay [1]; 9.45 µM (active) in assay [3]; 15.8 µM (active) in assay [4]; 5.07 µM (active) in assay [5]; 7.81 µM (active) in assay [6]; 6.84 µM (active) in assay [7]. The outcome in assay [2] and in assay [8] was inactive.
For `C[C@@H](O[C@H]1OCCN(Cc2n[nH]c(=O)[nH]2)[C@H]1c1ccc(F)cc1)c1cc(C(F)(F)F)cc(C(F)(F)F)c1`, the AC50 in assay [1] was 31.3 µM (active); in assay [3], 33.4 µM (active); in assay [5], 29.1 µM (active); in assay [6], 34.2 µM (active); in assay [7], 37.5 µM (active); in assay [8], 35.1 µM (active). In addition, the result in assay [2] and in assay [4] was inactive.
Turning to `Oc1ccc(Cl)cc1Sc1cc(Cl)ccc1O`, the AC50 in assay [1] was 31.3 µM (active) and 23 µM (active); in assay [2] it was 31.8 µM (active) and 8.26 µM (active); in assay [3], 46 µM (active) and 23 µM (active); in assay [4], 46 µM (active) and 21.2 µM (active); in assay [5], 53.9 µM (active) and 15.2 µM (active); in assay [6], 72.3 µM (active) and 32.1 µM (active). Besides, the AC50 in assay [7] was 70.2 µM (active) and 23 µM (active); in assay [8], 65 µM (active) and 28.6 µM (active).
As for `C[C@@H]1CCC2[C@@H](C)[C@@H](O)O[C@@H]3O[C@@]4(C)CC[C@@H]1[C@@]23OO4` (some centres undefined), the compound was classed as inactive in assay [1], in assay [2], in assay [3], in assay [4], in assay [5] and in assay [6]. Also, the call in assay [7] and in assay [8] was inactive.
With `Clc1ccc(C(Cn2ccnc2)OCc2c(Cl)cccc2Cl)c(Cl)c1` (centres undefined), the compound was classed as inactive in assay [1], in assay [3], in assay [5], in assay [6] and in assay [7]. The AC50 in assay [2] is 17.7 µM (active); in assay [4], 17.9 µM (active); in assay [8] it was 16.7 µM (active).
For the compound `CCCCCCCC[P+](CCCCCCCC)(CCCCCCCC)CCCCCCCC`, the AC50 in assay [1] was 15.8 µM (active); in assay [2] it was 29.2 µM (active); in assay [3] it was 13.3 µM (active); in assay [4] it was 13.4 µM (active); in assay [5] it was 21.6 µM (active); in assay [6] it was 13.2 µM (active). In addition, the AC50 is 13.6 µM (active) in assay [7] and 31.7 µM (active) in assay [8].
As to `Nc1ccc(N)c2ccccc12`, the AC50 is 46 µM (active) in assay [1]; 16.5 µM (active) in assay [2]; 3.49 µM (active) in assay [3]; 46 µM (active) in assay [5]; 86 µM (active) in assay [6]; 46 µM (active) in assay [7]. Further, the AC50 in assay [8] was 13.5 µM (active). Besides, the result in assay [4] was inactive.
For `CCCN1C[C@H](CSC)C[C@@H]2c3cccc4[nH]cc(c34)C[C@H]21`, the compound was classed as inactive in assay [1], in assay [2], in assay [3], in assay [4], in assay [5] and in assay [6]. The outcome in assay [7] and in assay [8] was inactive.
As to `CC(NCCC(c1ccccc1)c1ccccc1)c1ccccc1` (centres undefined), the AC50 is 26.6 µM (active) in assay [1]; 33.9 µM (active) in assay [2]; 32.5 µM (active) in assay [5]; 35.8 µM (active) in assay [6]; 39.4 µM (active) in assay [8]. Besides, the compound was classed as inactive in assay [3], in assay [4] and in assay [7].
Turning to `O[C@@H]([C@H](O)[C@H](O)CBr)[C@H](O)CBr`, the result in assay [1], in assay [2], in assay [3], in assay [4], in assay [5] and in assay [6] was inactive. Moreover, the compound was classed as inactive in assay [7] and in assay [8].
In the case of `CN1CCN(CCCN2c3ccccc3Sc3ccc(Cl)cc32)CC1`, the AC50 in assay [1] is 33.8 µM (active); in assay [2] it was 43.7 µM (active); in assay [3], 34.7 µM (active); in assay [5], 38.3 µM (active); in assay [6], 43.3 µM (active); in assay [7] it was 34.4 µM (active). In addition, in assay [8], the AC50 was 43.7 µM (active). In assay [4], the result was inactive.
As to `CC(C)(O)c1ccccc1CC[C@@H](SCC1(CC(=O)O)CC1)c1cccc(/C=C/c2ccc3ccc(Cl)cc3n2)c1`, the AC50 in assay [1] is 18.2 µM (active); in assay [3] it was 19.4 µM (active); in assay [4], 33.8 µM (active); in assay [5] it was 15.1 µM (active); in assay [6], 17.6 µM (active); in assay [7], 14.5 µM (active). In assay [8], the AC50 was 18.8 µM (active). Besides, the outcome in assay [2] was inactive.
For `COc1cc(O)cc(O)c1`, the outcome in assay [1], in assay [2], in assay [3], in assay [4], in assay [5] and in assay [6] was inactive. Besides, the compound was called inactive in assay [7] and in assay [8].
As to `O=C(/C=C/c1ccc([N+](=O)[O-])cc1)c1ccccc1`, the call in assay [1], in assay [2], in assay [3], in assay [4], in assay [5] and in assay [6] was inactive. Moreover, the compound was called inactive in assay [7] and in assay [8].
